Reference: PubChem BioAssay (NCI)
About 83,000 compounds went through this panel and 20% of them were active in at least one assay; those are over-represented in the sample as a whole.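 A percent growth of 40 corresponds to 60% growth inhibition; 0 means no net growth; -100 means all cells died. Active threshold: below 10.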 Activity calls are given as the source filed them.

Tested on: HL-60(TB) leukemia
Experiment: NCI-60 one-dose screen, 48 h (100 = growth as untreated, 0 = no growth, -100 = all killed)
Details: 10 µM unless noted

SMILES | growth
C=C(C)[C@@H]1CC[C@]2(c3ncc(C)o3)CC[C@]3(C)[C@H](CC[C@@H]4[C@@](C)(CCC#N)[C@H](C(=C)C)CC[C@]43C)[C@@H]12 | -27.9% [100 µM] (active)
Cc1ccc(S(=O)(=O)NCCN2c3nc4ccccc4cc3Sc3cc4ccccc4nc32)cc1 | 94.4% (inactive)
COc1nc2ccc(C)cc2cc1-c1nc2c(cnn2-c2ccccc2)c(=O)[nH]1 | 50.1% (inactive)
Cc1nc2ccccc2c(/C=C/c2ccccc2)c1C(=O)/C=C/c1ccccc1 | 23.1% (inactive)
O=c1onc(-c2ccccc2)c2ccccc12 | 86.8% (inactive)
CCOC(=O)c1sc2nc(-c3cccc(O)c3)nc(N3CCOCC3)c2c1C | 78.3% (inactive)
N#Cc1c(-c2ccccc2)nc2c(c(-c3ccccc3)nn2-c2ccccc2)c1-c1ccc(N2CCCCC2)cc1 | 95.8% (inactive)
CN(C)c1ccc(/C=C(\C#N)c2nc3ccccc3c(=O)[nH]2)cc1 | 108% (inactive)
COc1cc(NCC(C)(O)CN(CC(C)C)CC(C)C)c2nc(C)ccc2c1 (stereo not drawn) | 71.4% (inactive)
Cc1cc(O)c(=O)cc2c1C[C@H]1CC(C)(C)/C=C/C[C@]3(C)Oc4cc(=O)c(O)cc(C)c4C[C@H]3C[C@H](O)[C@@]1(C)O2 | -19.8% (active)
O=C1c2cc3c(cc2-c2c1c1ccc(F)cc1c(=O)n2CCCN1CCOCC1)OCO3 | 13.7% (inactive)
CSC1=C(N)C(=O)c2[nH]cc(CO)c2C1=N | -28.1% (active)
N=c1n(Cc2ccccc2)c(N)cc(=O)n1Cc1ccccc1 | 11.3% (inactive)
